The source made the active and inactive calls. Rule for the calls: active = hit-call score of the fitted dose curve at least 0.9, where 1 is the maximum; inactive = score below 0.9.
Key:
[1] = biological target: CCAAT/enhancer-binding protein beta (Homo sapiens) (UniProt P17676); assay: ATG_C_EBP_CIS: Attagene CIS-FACTORIAL HepG2 Assay for human CCAAT/Enhancer Binding Protein (C/EBP) beta (AID 2282927); conditions: HepG2 Attagene cis-factorial transcription factor reporter; actives raise or lower the signal
Method in brief: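 Following a 24 h incubation with test chemical, transfected HepG2 cells yielded RNA whose reporter transcripts were quantified by RT-PCR and fluorescent capillary electrophoresis, with DMSO serving as baseline for bidirectional fitting.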

[2] = ATG_DR4_LXR_CIS: Attagene CIS-FACTORIAL HepG2 Assay for human Liver X Receptor (LXR), DR4 submotif (AID 2282929); conditions: HepG2 Attagene DR4 cis-reporter, mRNA transcription; actives raise or lower the signal
Method in brief: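 Measures endogenous transcription factor activity via a DR4-driven reporter transcript in human HepG2 cells. Compounds incubated 24 h; mRNA quantified by RT-PCR and capillary electrophoresis, analysed as gain or loss of signal versus DMSO.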

[3] = biological target: Aryl hydrocarbon receptor (Homo sapiens) (UniProt P35869); assay: ATG_Ahr_CIS: Attagene CIS-FACTORIAL HepG2 Assay for human Aryl Hydrocarbon Receptor (Ahr) (AID 2282930); conditions: HepG2 AhR cis-factorial reporter transcription; actives raise or lower the signal
Method in brief: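 Values derive from bidirectional fitting against DMSO negative control. Underlying signal: cis-element reporter mRNA in transiently transfected HepG2, harvested 24 h post-dose and measured by RT-PCR plus capillary electrophoresis.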

[4] = ATG_AP_2_CIS: Attagene CIS-FACTORIAL HepG2 Assay for human Activator Protein 2 (AP-2) (AID 2282932); conditions: HepG2 AP-2 cis-reporter, Attagene transcription factor profiling; actives raise or lower the signal
Method in brief: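 Cells (HepG2) transfected with promoter-driven reporter constructs, treated 24 h. Total RNA reverse-transcribed, reporter cDNA PCR-amplified, FAM-labelled by primer extension, digested, resolved by capillary electrophoresis. Activity fitted both directions versus DMSO.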

[5] = ATG_BRE_CIS: Attagene CIS-FACTORIAL HepG2 Assay for human Bone Morphogenetic Protein (BMP) Response Element (BRE) (AID 2282933); conditions: HepG2 BMP response element reporter, Attagene transcription factor profiling; actives raise or lower the signal
Method in brief: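 Multiplexed cis-reporter assay, HepG2, 24 h exposure. mRNA from reporter units quantified via RT-PCR/CE; DMSO baseline; bidirectional curve fit.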

[6] = ATG_CMV_CIS: Attagene CIS-FACTORIAL HepG2 Assay for human CMV (Internal Marker) (AID 2282928); conditions: HepG2 CMV promoter reporter, transcription factor profiling; actives raise or lower the signal;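 note: endpoint acts as a background internal control marker rather than a target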
Method in brief: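 Fluorescence intensity of RT-PCR-derived reporter fragments, resolved by capillary electrophoresis, gives the signal. HepG2 liver cells bearing transfected cis-element reporters were treated 24 h; activity in either direction was fit relative to DMSO-treated controls.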

[7] = ATG_AP_1_CIS: Attagene CIS-FACTORIAL HepG2 Assay for human Activator Protein 1 (AP-1) (AID 2282931); conditions: HepG2 Attagene cis-factorial AP-1 reporter mRNA; actives raise or lower the signal
Method in brief: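 Bidirectional concentration-response fitting against DMSO controls. Underlying signal: reporter mRNA from cis-promoter constructs in transiently transfected HepG2, measured after 24 h by RT-PCR and capillary electrophoresis.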

[8] = biological target: Retinoic acid receptor alpha (Homo sapiens) (UniProt P10276); assay: ATG_DR5_RAR_CIS: Attagene CIS-FACTORIAL HepG2 Assay for human Retinoic Acid Receptor Alpha (RARE), DR5 submotif (AID 2282934); conditions: HepG2 Attagene cis-factorial RARE DR5 reporter, mRNA; actives raise or lower the signal;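 for AC50: reporter responds to endogenous RAR alpha beta and gamma in HepG2 not RARA alone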
Method in brief: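 Endpoint fitted in both directions relative to DMSO as negative control. It reflects DR5 cis-element reporter mRNA induction in transiently transfected HepG2 cells, measured 24 h after dosing through RT-PCR and fluorescent capillary electrophoresis.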

Sequence of Retinoic acid receptor alpha (Homo sapiens) (P10276 whole entry, looked up): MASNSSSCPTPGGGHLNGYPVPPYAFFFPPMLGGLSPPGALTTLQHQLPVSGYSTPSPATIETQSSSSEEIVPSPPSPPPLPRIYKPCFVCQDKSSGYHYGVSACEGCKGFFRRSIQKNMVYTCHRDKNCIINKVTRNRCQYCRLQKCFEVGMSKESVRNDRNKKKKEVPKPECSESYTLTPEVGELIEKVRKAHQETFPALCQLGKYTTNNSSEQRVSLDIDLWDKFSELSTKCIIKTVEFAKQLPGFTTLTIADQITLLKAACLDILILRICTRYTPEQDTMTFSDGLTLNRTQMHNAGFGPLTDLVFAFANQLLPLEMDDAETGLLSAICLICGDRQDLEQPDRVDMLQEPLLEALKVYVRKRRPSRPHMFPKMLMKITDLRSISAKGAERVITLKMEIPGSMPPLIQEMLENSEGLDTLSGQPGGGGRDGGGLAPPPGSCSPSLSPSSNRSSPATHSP
Sequence of Aryl hydrocarbon receptor (Homo sapiens) (P35869 whole entry, looked up): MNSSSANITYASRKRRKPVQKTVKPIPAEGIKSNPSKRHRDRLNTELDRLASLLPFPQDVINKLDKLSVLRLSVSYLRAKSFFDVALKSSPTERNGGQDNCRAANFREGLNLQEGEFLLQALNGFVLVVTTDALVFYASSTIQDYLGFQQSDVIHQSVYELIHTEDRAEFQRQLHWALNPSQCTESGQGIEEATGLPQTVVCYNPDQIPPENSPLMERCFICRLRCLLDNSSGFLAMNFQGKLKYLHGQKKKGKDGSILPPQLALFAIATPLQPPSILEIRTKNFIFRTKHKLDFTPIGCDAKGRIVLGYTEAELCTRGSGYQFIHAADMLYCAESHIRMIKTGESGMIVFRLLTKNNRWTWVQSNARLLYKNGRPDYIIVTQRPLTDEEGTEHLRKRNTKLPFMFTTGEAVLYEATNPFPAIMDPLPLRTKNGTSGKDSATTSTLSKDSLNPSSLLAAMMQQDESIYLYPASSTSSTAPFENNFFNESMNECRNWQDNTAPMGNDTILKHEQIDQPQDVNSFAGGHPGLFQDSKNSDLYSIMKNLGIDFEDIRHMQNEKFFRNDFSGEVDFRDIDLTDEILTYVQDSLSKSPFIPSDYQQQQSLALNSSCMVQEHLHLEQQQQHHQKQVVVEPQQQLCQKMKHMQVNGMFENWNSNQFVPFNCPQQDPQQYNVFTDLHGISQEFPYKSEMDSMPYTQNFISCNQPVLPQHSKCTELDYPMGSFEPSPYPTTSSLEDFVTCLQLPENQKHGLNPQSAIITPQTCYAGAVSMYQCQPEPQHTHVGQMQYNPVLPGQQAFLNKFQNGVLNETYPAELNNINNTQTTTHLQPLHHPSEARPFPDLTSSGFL
Sequence of CCAAT/enhancer-binding protein beta (Homo sapiens) (P17676 whole entry, looked up): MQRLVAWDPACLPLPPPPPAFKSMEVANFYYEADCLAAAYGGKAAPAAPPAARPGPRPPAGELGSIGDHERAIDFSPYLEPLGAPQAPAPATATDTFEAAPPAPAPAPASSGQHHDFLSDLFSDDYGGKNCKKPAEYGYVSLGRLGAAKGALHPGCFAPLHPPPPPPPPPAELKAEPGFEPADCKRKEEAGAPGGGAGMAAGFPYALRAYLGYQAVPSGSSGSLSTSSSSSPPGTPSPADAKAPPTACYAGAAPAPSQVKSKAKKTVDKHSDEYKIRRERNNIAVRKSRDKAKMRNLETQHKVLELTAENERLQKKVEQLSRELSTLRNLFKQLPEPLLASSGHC

For `O=S1(=O)CC(Cl)(Cl)C(Cl)(Cl)C1`, the outcome [1] was “inactive”, the AC50 [2] was 2.41 µM (active) and the outcome [3] was “inactive”. For the same molecule, the outcome [4] was “inactive” and the outcome [5] was “inactive”.

With `CC(=O)OC(C)(C)C` the outcome [1] was “inactive”, the outcome [6] was “inactive” and the outcome [2] was “inactive”. For the same molecule, the outcome [3] was “inactive”, the outcome [7] was “inactive” and the outcome [5] was “inactive”.

With `CC1(C)CC(=O)CC(C)(C)N1` the outcome [1] was “inactive”, the outcome [2] was “inactive” and the outcome [3] was “inactive”. The outcome [7] was “inactive”, the outcome [4] was “inactive” and the outcome [5] was “inactive”.

In the case of `CCCC(O)C(CC)CO` (stereo unspecified), the outcome [6] is reported as “inactive”, the outcome [2] is reported as “inactive” and the outcome [3] is reported as “inactive”. For the same molecule, the outcome [5] was “inactive”.

With `ClCCOCCOCCCl` the outcome [2] was “inactive”, the outcome [3] was “inactive” and the outcome [7] was “inactive”. The outcome [4] was “inactive” and the outcome [5] was “inactive”.

For `CC(=O)N(C)C`, the outcome [1] was “inactive”, the outcome [2] was “inactive” and the outcome [3] was “inactive”. The outcome [4] was “inactive”, the outcome [5] was “inactive” and the outcome [8] was “inactive”.

With `COC(=O)C(C)Oc1ccc(Oc2ncc(C(F)(F)F)cc2Cl)cc1` (stereo unspecified) the outcome [1] was “inactive”, the outcome [6] was “inactive” and the outcome [2] was “inactive”. The AC50 [3] was 3.09 µM (active), the outcome [4] was “inactive” and the AC50 [5] was 149 µM (active).

In the case of `CCOC(=O)CC1(C)OCC(C)O1` (stereo unspecified), the outcome [1] is reported as “inactive”, the outcome [6] is reported as “inactive” and the outcome [2] is reported as “inactive”. The outcome [3] was “inactive”, the outcome [7] was “inactive” and the outcome [4] was “inactive”. For the same molecule, the outcome [5] was “inactive” and the outcome [8] was “inactive”.

With `Nc1cc([N+](=O)[O-])ccc1C(=O)O` the outcome [1] was “inactive”, the outcome [6] was “inactive” and the outcome [2] was “inactive”. The outcome [7] was “inactive”, the outcome [4] was “inactive” and the outcome [5] was “inactive”.

With `CC(C)N(c1ccccc1)C(C)C` the outcome [6] was “inactive”, the outcome [2] was “inactive” and the outcome [3] was “inactive”. The outcome [7] was “inactive”, the outcome [4] was “inactive” and the outcome [5] was “inactive”.

In the case of `CCCCCCCCCO`, the outcome [6] is reported as “inactive”, the outcome [2] is reported as “inactive” and the outcome [3] is reported as “inactive”. For the same molecule, the outcome [7] was “inactive”, the outcome [4] was “inactive” and the outcome [5] was “inactive”.

For `OCCCO`, the outcome [1] was “inactive”, the outcome [2] was “inactive” and the outcome [7] was “inactive”. For the same molecule, the outcome [4] was “inactive”, the outcome [5] was “inactive” and the outcome [8] was “inactive”.

With `CCCCCCC(O)CCOC(C)=O` (stereo unspecified) the outcome [1] was “inactive”, the outcome [2] was “inactive” and the outcome [7] was “inactive”. For the same molecule, the outcome [4] was “inactive” and the outcome [5] was “inactive”.

With `CC1=CC[C@@H]2C[C@H]1C2(C)C` the outcome [1] was “inactive”, the outcome [6] was “inactive” and the outcome [2] was “inactive”. For the same molecule, the outcome [7] was “inactive”, the outcome [5] was “inactive” and the outcome [8] was “inactive”.

In the case of `CCCCCCCCCCCCS`, the AC50 [1] is reported as 24.2 µM (active), the outcome [6] is reported as “inactive” and the AC50 [2] is reported as 33.4 µM (active). The AC50 [7] was 48.8 µM (active), the outcome [4] was “inactive” and the outcome [5] was “inactive”. The AC50 [8] was 9.11 µM (active).

With `Nc1ccc(N)c([N+](=O)[O-])c1` the AC50 [6] was 77.1 µM (active) [middle of 5 runs], the outcome [2] was “inactive” and the outcome [5] was “inactive”. The outcome [8] was “inactive”.

With `CCCCCCCCCCOC(=O)c1ccccc1C(=O)OCCCCCCCC` the outcome [1] was “inactive”, the outcome [6] was “inactive” and the outcome [2] was “inactive”. For the same molecule, the outcome [3] was “inactive”, the outcome [7] was “inactive” and the outcome [4] was “inactive”. For the same molecule, the outcome [5] was “inactive”.

With `CN(C)c1ccc(C=O)cc1` the outcome [1] was “inactive”, the outcome [6] was “inactive” and the outcome [2] was “inactive”. The outcome [3] was “inactive”, the outcome [7] was “inactive” and the outcome [4] was “inactive”. For the same molecule, the outcome [5] was “inactive”.

For `CC1=CCC(C(C)(C)O)CC1` (stereo unspecified), the outcome [1] was “inactive”, the outcome [6] was “inactive” and the outcome [2] was “inactive”. The outcome [3] was “inactive”, the outcome [4] was “inactive” and the outcome [5] was “inactive”.

For `NS(=O)(=O)c1cc(C(=O)O)c(NCc2ccco2)cc1Cl`, the outcome [6] was “inactive”, the outcome [3] was “inactive” and the outcome [7] was “inactive”. The outcome [5] was “inactive”.

For `CCC(C)(C)C1CCC(OC)CC1` (stereo unspecified), the outcome [6] was “inactive”, the outcome [2] was “inactive” and the outcome [7] was “inactive”. For the same molecule, the outcome [4] was “inactive” and the outcome [5] was “inactive”.

In the case of `CCNC(=S)NCC`, the outcome [6] is reported as “inactive”, the outcome [2] is reported as “inactive” and the outcome [3] is reported as “inactive”. The outcome [4] was “inactive” and the outcome [5] was “inactive”.

In the case of `CC(C)Cc1ccc(C(C)C(=O)O)cc1` (stereo unspecified), the outcome [1] is reported as “inactive”, the outcome [6] is reported as “inactive” and the outcome [2] is reported as “inactive”. For the same molecule, the outcome [3] was “inactive”, the outcome [7] was “inactive” and the outcome [4] was “inactive”. For the same molecule, the outcome [5] was “inactive” and the outcome [8] was “inactive”.

In the case of `O=c1cc(-c2ccc(O)cc2)oc2cc(O)cc(O)c12`, the AC50 [1] is reported as 16.8 µM (active), the AC50 [6] is reported as 6.31 µM (active) and the AC50 [2] is reported as 7.83 µM (active). The outcome [3] was “inactive”, the AC50 [7] was 64.3 µM (active) and the outcome [4] was “inactive”. For the same molecule, the outcome [5] was “inactive” and the outcome [8] was “inactive”.

With `CC(O)CN` (stereo unspecified) the outcome [1] was “inactive”, the outcome [6] was “inactive” and the outcome [2] was “inactive”. For the same molecule, the outcome [7] was “inactive”, the outcome [4] was “inactive” and the outcome [5] was “inactive”.

With `CCOc1ccc(NC(C)=O)cc1` the outcome [1] was “inactive”, the outcome [2] was “inactive” and the outcome [3] was “inactive”. For the same molecule, the outcome [7] was “inactive” and the outcome [5] was “inactive”.

For `CCCCCC1C(=O)CCC1CC(=O)OC` (stereo unspecified), the outcome [6] was “inactive”, the outcome [2] was “inactive” and the outcome [3] was “inactive”. For the same molecule, the outcome [7] was “inactive”, the outcome [4] was “inactive” and the outcome [5] was “inactive”. The outcome [8] was “inactive”.

In the case of `CC(=O)Nc1cc(S(=O)(=O)O)cc2cc(S(=O)(=O)O)c(N=Nc3ccccc3)c(O)c12`, the outcome [1] is reported as “inactive”, the outcome [6] is reported as “inactive” and the outcome [2] is reported as “inactive”. For the same molecule, the outcome [7] was “inactive”, the outcome [4] was “inactive” and the outcome [5] was “inactive”.

— PubChem BioAssay (EPA / NIEHS)
